Data: the supplement of paper PMC10849652
The full data set covers some 7,900 targets. This sample favours those with a hit. About 0.6% of all pairs of compound and target were hits.

How the values were obtained:
Assay in all cases: log2 fold change, soluble protein after heating vs DMSO (PISA); higher = thermal stabilisation; K562 cells, 10 uM, 30 min; active = over 0.2 and 3.5 SD of the protein, either way, in both replicates (recomputed)
[1] = compound: NC(=O)Nc1cc(-c2cccc(F)c2)sc1C(=O)N[C@H]1CCCNC1
Procedure, shortened: (§1)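 Soluble protein was quantified by TMTpro 16plex LC-MS/MS after channel sums were equalised. It was obtained as the supernatant after 21,000xg for 90 min from pooled aliquots of K562 cells (2×10^6 cells/mL, 10 μM compound, 30 min) heated for 3 min across 48°C-58°C and extracted in PBS with 0.5% NP-40 at 4°C. Thermal stability values are relative to control samples and come from duplicates. They are given as log2 fold changes.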

[2] = compound: NC(=O)c1cnc(N[C@@H]2CCCC[C@@H]2N)nc1Nc1cccc(-n2nccn2)c1
Procedure, shortened: as §1

[3] = compound: NC1(c2ccc(-c3nc4ccn5c(=O)[nH]nc5c4cc3-c3ccccc3)cc2)CCC1
Procedure, shortened: as §1

[4] = compound: NCC(=O)Nc1ccc(-n2nc(C(F)(F)F)cc2-c2ccc3c(ccc4ccccc43)c2)cc1
Procedure, shortened: as §1

entinostat = compound: Nc1ccccc1NC(=O)c1ccc(CNC(=O)OCc2cccnc2)cc1 [entinostat]
Procedure, shortened: as §1

vorinostat = compound: O=C(CCCCCCC(=O)Nc1ccccc1)NO [vorinostat]
Procedure, shortened: as §1

citarinostat = compound: O=C(CCCCCCNC(=O)c1cnc(N(c2ccccc2)c2ccccc2Cl)nc1)NO [citarinostat]
Procedure, shortened: as §1

silmitasertib = compound: O=C(O)c1ccc2c(c1)nc(Nc1cccc(Cl)c1)c1ccncc12 [silmitasertib]
Procedure, shortened: as §1

[5] = compound: O=C1NC(=O)C(c2cnc3ccccn23)=C1c1cn2c3c(cc(F)cc13)CN(C(=O)N1CCCCC1)CC2
Procedure, shortened: as §1

[6] = compound: c1cc(OCCN2CCCCC2)cc(-c2n[nH]c3ccc(-c4nnc[nH]4)cc23)c1
Procedure, shortened: as §1

Measured: log2 fold change

OGFR (UniProt Q9NZT2)
inactive: [1] 0.049 | [2] -0.198 | [3] 0.015 | [4] 0.068 | entinostat -0.02 | vorinostat 0.096 | citarinostat 0.121 | silmitasertib 0.003 | [5] -0.019 | [6] -0.092

NOP2 isoform 4 (UniProt P46087)
inactive: [1] 0.205 | [2] 0.241 | [3] 0.408 | [4] 0.3 | entinostat -0.163 | vorinostat 0.014 | citarinostat -0.04 | silmitasertib 0.288 | [5] 0.344 | [6] -0.095

PAK1 isoform 2 (UniProt Q13153)
inactive: [1] -0.067 | [2] 0.051 | [3] 0.012 | [4] -0.083 | entinostat 0.021 | vorinostat 0.096 | citarinostat -0.033 | silmitasertib 0.043 | [5] -0.068 | [6] -0.032

NOP53 (UniProt Q9NZM5)
inactive: [1] 0.054 | [2] 0.201 | [3] 0.353 | [4] 0.258 | entinostat -0.141 | vorinostat -0.051 | citarinostat -0.063 | silmitasertib 0.256 | [5] 0.285 | [6] -0.152

MND1 (UniProt Q9BWT6)
Chain of UniProt Q9BWT6 (Q9BWT6 whole entry, looked up): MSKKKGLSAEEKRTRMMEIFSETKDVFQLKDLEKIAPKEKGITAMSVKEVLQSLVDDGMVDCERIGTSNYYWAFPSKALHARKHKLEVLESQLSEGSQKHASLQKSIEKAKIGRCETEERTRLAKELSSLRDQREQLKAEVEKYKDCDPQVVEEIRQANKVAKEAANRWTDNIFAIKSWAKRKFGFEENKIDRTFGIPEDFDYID
inactive: [1] -0.024 | [2] -0.012 | [3] -0.118 | [4] -0.119 | entinostat 0.041 | vorinostat -0.11 | citarinostat -0.033 | silmitasertib -0.014 | [5] -0.042 | [6] -0.146

MRPS33 (UniProt Q9Y291)
inactive: [1] 0.019 | [2] 0.02 | [3] -0.032 | [4] 0.046 | entinostat 0 | vorinostat 0.035 | citarinostat 0.039 | silmitasertib -0.066 | [5] 0.016 | [6] -0.052

NAP1L1 (UniProt P55209)
Chain of UniProt P55209 (P55209 whole entry, looked up): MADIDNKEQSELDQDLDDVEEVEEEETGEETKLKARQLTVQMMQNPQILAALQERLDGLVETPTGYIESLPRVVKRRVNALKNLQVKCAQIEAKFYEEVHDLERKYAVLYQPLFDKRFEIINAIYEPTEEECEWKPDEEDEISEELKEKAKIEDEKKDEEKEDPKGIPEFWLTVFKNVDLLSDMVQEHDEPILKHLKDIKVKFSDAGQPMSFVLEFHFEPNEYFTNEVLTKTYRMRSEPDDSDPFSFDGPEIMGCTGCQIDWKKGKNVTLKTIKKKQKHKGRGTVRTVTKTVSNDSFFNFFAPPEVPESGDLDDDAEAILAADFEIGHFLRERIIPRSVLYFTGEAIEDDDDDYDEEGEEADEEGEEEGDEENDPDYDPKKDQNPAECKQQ
inactive: [1] -0.084 | [2] 0.049 | [3] -0.01 | [4] -0.016 | entinostat 0.02 | vorinostat 0.008 | citarinostat -0.01 | silmitasertib 0.069 | [5] -0.038 | [6] 0.069

NECTIN2 isoform 2 (UniProt Q92692)
inactive: [1] 0.072 | [2] 0.171 | [3] -0.194 | [4] 0.031 | entinostat -0.032 | vorinostat 0.087 | citarinostat 0.108 | silmitasertib -0.039 | [5] -0.495 | [6] 0.09

NCAPD2 (UniProt Q15021)
Chain of UniProt Q15021 (Q15021 whole entry, looked up): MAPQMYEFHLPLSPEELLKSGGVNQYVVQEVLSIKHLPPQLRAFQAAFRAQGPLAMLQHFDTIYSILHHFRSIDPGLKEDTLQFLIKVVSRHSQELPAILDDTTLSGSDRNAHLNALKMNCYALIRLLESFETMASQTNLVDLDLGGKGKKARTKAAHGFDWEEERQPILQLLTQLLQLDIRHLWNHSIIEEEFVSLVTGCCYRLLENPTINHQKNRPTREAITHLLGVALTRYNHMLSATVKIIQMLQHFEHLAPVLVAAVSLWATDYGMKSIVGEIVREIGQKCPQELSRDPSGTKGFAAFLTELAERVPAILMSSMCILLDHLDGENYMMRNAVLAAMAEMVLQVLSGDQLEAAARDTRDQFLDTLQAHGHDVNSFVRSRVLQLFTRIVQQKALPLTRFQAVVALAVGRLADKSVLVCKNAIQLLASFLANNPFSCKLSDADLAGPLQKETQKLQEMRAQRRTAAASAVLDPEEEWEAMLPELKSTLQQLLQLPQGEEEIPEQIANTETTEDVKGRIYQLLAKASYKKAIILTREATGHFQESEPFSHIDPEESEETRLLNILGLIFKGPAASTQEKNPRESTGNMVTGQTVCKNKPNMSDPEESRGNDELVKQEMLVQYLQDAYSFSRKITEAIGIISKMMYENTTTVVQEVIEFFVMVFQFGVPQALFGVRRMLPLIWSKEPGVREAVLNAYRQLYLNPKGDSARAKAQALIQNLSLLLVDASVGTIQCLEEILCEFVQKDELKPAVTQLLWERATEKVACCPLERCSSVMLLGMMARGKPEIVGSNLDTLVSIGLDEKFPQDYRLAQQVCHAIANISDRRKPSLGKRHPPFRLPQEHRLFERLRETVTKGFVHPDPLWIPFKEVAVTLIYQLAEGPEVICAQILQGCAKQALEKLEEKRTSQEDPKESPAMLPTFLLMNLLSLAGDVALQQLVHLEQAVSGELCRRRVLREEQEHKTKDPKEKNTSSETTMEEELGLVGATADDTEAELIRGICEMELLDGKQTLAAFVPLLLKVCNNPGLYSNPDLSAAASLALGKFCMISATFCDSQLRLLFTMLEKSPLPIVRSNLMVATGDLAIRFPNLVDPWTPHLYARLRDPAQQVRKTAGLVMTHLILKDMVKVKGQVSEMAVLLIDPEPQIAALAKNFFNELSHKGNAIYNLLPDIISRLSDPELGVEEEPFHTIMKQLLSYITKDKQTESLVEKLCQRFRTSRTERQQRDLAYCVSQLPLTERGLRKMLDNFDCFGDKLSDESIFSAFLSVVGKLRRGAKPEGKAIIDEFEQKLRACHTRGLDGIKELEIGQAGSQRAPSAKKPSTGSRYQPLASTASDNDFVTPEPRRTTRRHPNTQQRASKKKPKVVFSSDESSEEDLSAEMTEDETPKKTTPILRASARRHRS
inactive: [1] -0.109 | [2] -0.075 | [3] -0.149 | [4] -0.045 | entinostat 0.084 | vorinostat 0.058 | citarinostat 0.078 | silmitasertib 0.135 | [5] 0.014 | [6] -0.002

NMRAL1 (UniProt Q9HBL8)
Chain of UniProt Q9HBL8 (Q9HBL8 whole entry, looked up): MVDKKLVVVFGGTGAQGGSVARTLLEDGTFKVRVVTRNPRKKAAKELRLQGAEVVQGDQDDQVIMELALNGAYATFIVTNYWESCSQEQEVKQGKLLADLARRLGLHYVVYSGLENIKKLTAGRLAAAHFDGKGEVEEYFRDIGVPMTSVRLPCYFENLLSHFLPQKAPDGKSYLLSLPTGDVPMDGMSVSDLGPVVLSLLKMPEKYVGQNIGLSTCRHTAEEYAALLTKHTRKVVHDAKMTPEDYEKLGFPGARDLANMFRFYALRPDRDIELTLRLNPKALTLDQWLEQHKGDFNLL
active: [2] 1.06
inactive: [1] 0.391 | [3] 0.717 | [4] -0.16 | entinostat -0.052 | vorinostat -0.139 | citarinostat -0.151 | silmitasertib 0.018 | [5] -0.005 | [6] 0.374

NEDD4L (UniProt Q96PU5)
inactive: [1] -0.045 | [2] -0.062 | [3] -0.06 | [4] -0.074 | entinostat 0.075 | vorinostat 0.062 | citarinostat -0.001 | silmitasertib 0.114 | [5] -0.006 | [6] -0.034

MRPS35 (UniProt P82673)
inactive: [1] 0.035 | [2] -0.07 | [3] -0.082 | [4] 0.012 | entinostat -0.027 | vorinostat 0.088 | citarinostat -0.011 | silmitasertib -0.119 | [5] -0.033 | [6] -0.03

MTMR14 (UniProt Q8NCE2)
inactive: [1] -0.02 | [2] -0.08 | [3] -0.087 | [4] -0.075 | entinostat 0.024 | vorinostat 0.093 | citarinostat 0.08 | silmitasertib 0.071 | [5] -0.081 | [6] 0.039

NACC1 (UniProt Q96RE7)
inactive: [1] 0.099 | [2] -0.082 | [3] -0.173 | [4] -0.075 | entinostat 0.062 | vorinostat 0.148 | citarinostat 0.235 | silmitasertib -0.027 | [5] -0.257 | [6] -0.057

NUMA1 (UniProt Q14980)
inactive: [1] -0.117 | [2] -0.091 | [3] -0.139 | [4] 0.101 | entinostat 0.072 | vorinostat 0.002 | citarinostat 0.01 | silmitasertib 0.005 | [5] 0.007 | [6] -0.12

MMS19 isoform 8 (UniProt Q96T76)
Chain of UniProt Q96T76 (Q96T76 whole entry, looked up): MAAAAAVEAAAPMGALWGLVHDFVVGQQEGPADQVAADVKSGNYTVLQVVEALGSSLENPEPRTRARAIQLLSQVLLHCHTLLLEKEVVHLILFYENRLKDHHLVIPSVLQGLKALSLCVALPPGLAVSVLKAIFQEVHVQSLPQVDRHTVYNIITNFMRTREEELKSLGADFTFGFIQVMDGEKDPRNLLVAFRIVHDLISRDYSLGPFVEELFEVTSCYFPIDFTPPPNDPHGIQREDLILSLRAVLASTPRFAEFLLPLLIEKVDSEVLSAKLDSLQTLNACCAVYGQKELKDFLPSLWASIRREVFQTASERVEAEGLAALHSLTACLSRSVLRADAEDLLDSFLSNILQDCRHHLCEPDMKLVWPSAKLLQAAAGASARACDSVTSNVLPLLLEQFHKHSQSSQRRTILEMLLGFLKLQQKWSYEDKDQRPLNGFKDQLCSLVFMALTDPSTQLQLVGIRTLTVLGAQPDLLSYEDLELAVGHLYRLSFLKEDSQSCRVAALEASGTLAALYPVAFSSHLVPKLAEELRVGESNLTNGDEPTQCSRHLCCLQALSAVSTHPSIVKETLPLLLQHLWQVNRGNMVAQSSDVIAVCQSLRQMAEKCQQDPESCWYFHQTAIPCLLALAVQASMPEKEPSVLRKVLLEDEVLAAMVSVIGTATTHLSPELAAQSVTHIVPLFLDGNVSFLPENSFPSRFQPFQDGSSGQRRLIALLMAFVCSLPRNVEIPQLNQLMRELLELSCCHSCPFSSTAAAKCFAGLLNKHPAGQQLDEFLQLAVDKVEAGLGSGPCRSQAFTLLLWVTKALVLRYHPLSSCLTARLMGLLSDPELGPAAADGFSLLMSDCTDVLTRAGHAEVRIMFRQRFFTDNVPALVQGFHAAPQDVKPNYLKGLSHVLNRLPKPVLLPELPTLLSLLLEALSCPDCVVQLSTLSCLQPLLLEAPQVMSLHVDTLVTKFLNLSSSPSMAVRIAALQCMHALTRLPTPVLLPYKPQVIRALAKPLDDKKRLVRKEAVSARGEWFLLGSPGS
inactive: [1] 0.01 | [2] -0.026 | [3] -0.157 | [4] -0.072 | entinostat 0.066 | vorinostat 0.017 | citarinostat 0.097 | silmitasertib 0.085 | [5] -0.003 | [6] -0.007

NEK3 (UniProt P51956)
Chain of UniProt P51956 (P51956 whole entry, looked up): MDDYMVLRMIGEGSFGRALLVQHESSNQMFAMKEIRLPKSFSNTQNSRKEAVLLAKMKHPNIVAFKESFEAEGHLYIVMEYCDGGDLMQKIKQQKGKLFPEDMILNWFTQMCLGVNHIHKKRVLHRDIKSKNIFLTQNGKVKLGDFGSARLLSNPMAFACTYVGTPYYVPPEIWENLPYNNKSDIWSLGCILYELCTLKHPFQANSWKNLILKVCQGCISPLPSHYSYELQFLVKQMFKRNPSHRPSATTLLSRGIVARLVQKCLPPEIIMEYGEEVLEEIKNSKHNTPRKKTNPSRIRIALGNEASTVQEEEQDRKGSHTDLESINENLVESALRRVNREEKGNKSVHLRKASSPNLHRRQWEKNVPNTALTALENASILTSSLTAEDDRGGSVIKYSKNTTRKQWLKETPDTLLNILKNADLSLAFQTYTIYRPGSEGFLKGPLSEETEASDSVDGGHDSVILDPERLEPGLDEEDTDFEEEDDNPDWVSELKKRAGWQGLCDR
inactive: [1] 0.09 | [2] 0.156 | [3] -0.119 | [4] 0.011 | entinostat 0.016 | vorinostat -0.256 | citarinostat 0.099 | silmitasertib 0.043 | [5] -0.017 | [6] -0.063

NEU1 (UniProt Q99519)
inactive: [1] -0.081 | [2] -0.088 | [3] -0.114 | [4] -0.057 | entinostat 0.003 | vorinostat 0.159 | citarinostat 0.087 | silmitasertib 0.04 | [5] -0.066 | [6] -0.063

NOL11 (UniProt Q9H8H0)
inactive: [1] 0.042 | [2] 0.055 | [3] 0.041 | [4] 0.038 | entinostat -0.019 | vorinostat -0.013 | citarinostat 0.035 | silmitasertib 0.068 | [5] 0.02 | [6] -0.041

OSTC (UniProt Q9NRP0)
Chain of UniProt Q9NRP0 (Q9NRP0 whole entry, looked up): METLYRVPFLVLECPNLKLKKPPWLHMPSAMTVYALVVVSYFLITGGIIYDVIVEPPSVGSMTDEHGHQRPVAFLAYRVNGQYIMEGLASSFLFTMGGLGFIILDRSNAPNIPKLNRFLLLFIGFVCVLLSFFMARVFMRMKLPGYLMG
inactive: [1] -0.062 | [2] 0.028 | [3] -0.107 | [4] -0.134 | entinostat 0.039 | vorinostat -0.001 | citarinostat 0.074 | silmitasertib -0.011 | [5] 0.05 | [6] -0.067

NR2C2 isoform 2 (UniProt P49116)
inactive: [1] -0.056 | [2] -0.036 | [3] -0.211 | [4] -0.104 | entinostat -0.02 | vorinostat -0.116 | citarinostat -0.022 | silmitasertib 0.074 | [5] 0.03 | [6] -0.04

NSUN2 (UniProt Q08J23)
inactive: [1] 0.029 | [2] -0.246 | [3] -0.106 | [4] -0.027 | entinostat 0.01 | vorinostat 0.137 | citarinostat 0.013 | silmitasertib 0.046 | [5] -0.026 | [6] -0.075

MSH3 (UniProt P20585)
inactive: [1] -0.175 | [2] -0.001 | [3] -0.126 | [4] -0.007 | entinostat -0.032 | vorinostat -0.017 | citarinostat 0.031 | silmitasertib 0.034 | [5] -0.069 | [6] -0.019

NDUFA4 (UniProt O00483)
Chain of UniProt O00483 (O00483 whole entry, looked up): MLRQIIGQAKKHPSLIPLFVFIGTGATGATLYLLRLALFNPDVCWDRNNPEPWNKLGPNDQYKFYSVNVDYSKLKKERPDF
inactive: [1] 0.026 | [2] 0.009 | [3] -0.075 | [4] -0.013 | entinostat 0.061 | vorinostat -0.11 | citarinostat 0.037 | silmitasertib -0.005 | [5] -0.056 | [6] -0.098

NELFA (UniProt Q9H3P2)
inactive: [1] 0.038 | [2] -0.016 | [3] 0.142 | [4] -0.245 | entinostat 0.002 | vorinostat 0.061 | citarinostat -0.169 | silmitasertib 0.065 | [5] -0.183 | [6] 0.002

NUP205 (UniProt Q92621)
inactive: [1] -0.042 | [2] -0.023 | [3] -0.075 | [4] -0.1 | entinostat 0.017 | vorinostat 0.041 | citarinostat 0.101 | silmitasertib 0.058 | [5] -0.073 | [6] -0.069

OSTM1 (UniProt Q86WC4)
Chain of UniProt Q86WC4 (Q86WC4 whole entry, looked up): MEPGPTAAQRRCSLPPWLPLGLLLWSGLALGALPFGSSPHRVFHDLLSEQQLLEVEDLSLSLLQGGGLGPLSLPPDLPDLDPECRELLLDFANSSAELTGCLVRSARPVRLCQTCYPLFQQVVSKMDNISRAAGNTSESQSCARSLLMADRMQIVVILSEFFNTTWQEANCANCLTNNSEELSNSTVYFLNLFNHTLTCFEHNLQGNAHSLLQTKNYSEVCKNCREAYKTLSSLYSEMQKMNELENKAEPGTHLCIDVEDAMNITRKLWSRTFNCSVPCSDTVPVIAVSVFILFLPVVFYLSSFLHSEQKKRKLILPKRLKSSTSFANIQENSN
inactive: [1] -0.035 | [2] -0.029 | [4] 0.003 | entinostat 0.006 | vorinostat 0.072 | citarinostat 0.064 | silmitasertib 0.034 | [5] -0.037 | [6] -0.037
active: [3] -0.319

NFE2 (UniProt Q16621)
Chain of UniProt Q16621 (Q16621 whole entry, looked up): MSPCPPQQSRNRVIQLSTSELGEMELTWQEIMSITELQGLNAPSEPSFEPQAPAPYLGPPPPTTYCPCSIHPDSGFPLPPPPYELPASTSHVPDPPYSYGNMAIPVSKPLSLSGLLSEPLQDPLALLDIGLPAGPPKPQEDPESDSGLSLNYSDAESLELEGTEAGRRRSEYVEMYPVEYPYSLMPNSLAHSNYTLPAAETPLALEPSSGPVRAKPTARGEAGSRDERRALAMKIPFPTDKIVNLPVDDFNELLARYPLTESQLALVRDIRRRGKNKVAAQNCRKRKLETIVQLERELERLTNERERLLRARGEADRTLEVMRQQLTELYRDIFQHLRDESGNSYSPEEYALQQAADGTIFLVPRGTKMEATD
inactive: [1] 0.035 | [2] -0.049 | [3] -0.091 | [4] -0.062 | entinostat -0.024 | vorinostat 0.055 | citarinostat 0.04 | silmitasertib 0.145 | [5] -0.037 | [6] 0.006

MYL12B (UniProt O14950)
Chain of UniProt O14950 (O14950 whole entry, looked up): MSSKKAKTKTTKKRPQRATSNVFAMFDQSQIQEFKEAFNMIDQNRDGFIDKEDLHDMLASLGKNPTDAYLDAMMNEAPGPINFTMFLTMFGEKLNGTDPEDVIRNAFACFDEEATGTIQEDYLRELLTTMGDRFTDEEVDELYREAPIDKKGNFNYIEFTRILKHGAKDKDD
inactive: [1] 0.09 | [2] 0.084 | [3] -0.013 | [4] 0.055 | entinostat 0.029 | vorinostat -0.004 | citarinostat 0.045 | silmitasertib -0.037 | [5] -0.042 | [6] 0.026

OAT (UniProt P04181)
inactive: [1] -0.051 | [2] -0.076 | [3] -0.235 | [4] -0.058 | entinostat 0.029 | vorinostat 0.129 | citarinostat 0.131 | silmitasertib -0.036 | [5] -0.031 | [6] 0.006
